# Reference: ChEMBL document CHEMBL3988442, “University of Dundee, Small-Polar-MMV Screening Library” (2021)
# Experiments:
# [1] = target: T1, Aspartate--tRNA(Asp/Asn) ligase (Mycobacterium tuberculosis (strain ATCC 25618 / H37Rv)) (UniProt P9WFW3); assay: Assay for Asp RNA synthetase-1 from Mycobacterium tuberculosis; format: functional; design: scale not given: direction of the effect not stated beside the values; details: 30 µM; further: in the data most compounds retested in dose-response had high values
# T1 sequence (whole entry): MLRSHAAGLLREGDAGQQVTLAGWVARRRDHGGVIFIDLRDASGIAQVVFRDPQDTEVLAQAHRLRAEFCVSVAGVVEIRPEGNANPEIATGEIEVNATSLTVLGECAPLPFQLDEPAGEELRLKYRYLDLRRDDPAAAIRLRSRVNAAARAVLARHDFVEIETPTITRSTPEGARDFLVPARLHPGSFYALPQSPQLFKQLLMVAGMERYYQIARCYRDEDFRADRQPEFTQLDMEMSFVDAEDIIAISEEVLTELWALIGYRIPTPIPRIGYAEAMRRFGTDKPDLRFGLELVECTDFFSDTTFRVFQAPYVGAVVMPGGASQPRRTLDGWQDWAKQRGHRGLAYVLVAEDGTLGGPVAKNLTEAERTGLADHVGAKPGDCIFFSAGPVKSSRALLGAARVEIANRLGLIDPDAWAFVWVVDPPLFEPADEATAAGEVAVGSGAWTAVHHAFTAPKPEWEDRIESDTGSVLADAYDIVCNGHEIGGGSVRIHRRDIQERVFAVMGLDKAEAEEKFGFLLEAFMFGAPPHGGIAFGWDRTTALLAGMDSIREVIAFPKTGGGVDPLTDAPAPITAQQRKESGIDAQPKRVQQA
# [2] = target: Shiga toxin 2 (Escherichia coli O157:H7) (UniProt P09385+P09386); assay: E. coli 0.157:H7 Shiga Toxin SOP - stx2 screening assay; format: functional; design: scale not given: direction of the effect not stated beside the values; details: 30 µM
SMILES,Percent Effect [1] [%],Percent Effect [2] [%]
CCc1c(C(=O)N2CCN(CC(N)=O)CC2)cnn1C(C)(C)C,-2.87,2.77
Cc1cc(C(C)NC(=O)N2CCC(n3cncn3)CC2)c(C)s1 (stereo not given),0.6,6.48
CN(C(=O)c1cc(Cl)c[nH]1)C1CCN(c2ccccn2)CC1,-6.49,1.72
Cc1nc(NC(=O)CNC(=O)c2c(F)cccc2Cl)n[nH]1,6.53,3.62
Cc1cccc(N2CCN(CCCNC(=O)c3nccn3C)CC2)c1,-3.22,-11.1
Cc1ccccc1Oc1ncccc1CNS(C)(=O)=O,-3.12,-11.9
Cc1cc(C)c(CNC(=O)N2CCN(c3ncccn3)CC2)c(=O)[nH]1,-0.7,-6.87
CCc1nc(C2CCCN2Cc2nc(CCOC)no2)no1 (stereo not given),5.05,-11.9
CCc1nc(C2CCCN(C(=O)c3cccc4c3ccn4C)C2)no1 (stereo not given),-0.845,4.78
O=C(c1ccco1)N1CCCC(c2cc(C(F)F)n3ncnc3n2)C1 (stereo not given),-0.849,-7.72
Cn1nc2c(cc1=O)CN(CCc1nc3ccccc3c(=O)[nH]1)CC2,7.01,2.17
Cn1c2c(ccc1=O)CC(NS(C)(=O)=O)CC2 (stereo not given),-0.956,-18
O=C(c1cnccn1)N1CCN(Cc2csc(-c3ccccc3)n2)CC1,1.34,26.4
O=C(NCCOc1ccc(F)c(F)c1)NCc1cccc(CO)c1,0.257,-6.88
Cc1ccc2c(c1)CN(C(=O)C1CCCCC1)C(CN(C)C)CO2 (stereo not given),1.26,2.56
Cn1nc(CNC(=O)C2CCCC2)cc1C1CC1,0.0146,-25.7
CC(C)C1CN(c2ncccn2)CCC(=O)N1Cc1ccc(F)cc1 (stereo not given),3.51,3.8
CC(C)C(Sc1nnnn1C1CC1)C(=O)NCc1cccnc1 (stereo not given),-3.1,-4.91
CC(C)(C)c1nnc(CN2CCOC(Cn3cccn3)C2)o1 (stereo not given),-6.74,-2.05
Cc1cc(N2CCC(N(C)C(=O)c3ccccc3)CC2)nc(C)n1,-5.32,-9.61
CN1CCN(C(=O)CC2CCN(CCc3ccccn3)CC2)CC1,-2.94,8.24
CNC(=O)[C@@]12CCO[C@@H]1CCN(S(=O)(=O)c1cccc(C)c1)C2,-4.6,9.63
O=C(NCC1CC1)C1CN(C(=O)c2ccncc2)CC12CCOCC2 (stereo not given),3.22,-21.5
CN(C)S(=O)(=O)N1CCC(Oc2ccccn2)CC1,3.02,10.6
Cn1ccc(CN2CCCC2c2ccc3c(c2)OCCCO3)cc1=O (stereo not given),-1.54,-60

SMILES,Percent Effect [1] [%],Percent Effect [2] [%]
CC(C)N1CCc2c(C#N)c(NCc3ccco3)n3cnnc3c2C1,3.86,-4.38
Cc1nc(C2CCCN2CCCNS(C)(=O)=O)no1 (stereo not given),-0.167,23.5
CC(C)Cc1cc(C(=O)NCc2nnc[nH]2)[nH]n1,1.11,2.04
Cc1ccc2c(ccn2CCC(=O)O)c1,0.776,-8.69
Cc1ccc(F)c(C(=O)N2CCN(S(C)(=O)=O)[C@@H](C)C2)c1,-2.79,-20.5
CC(C)n1ncc2cc(NC(=O)N3CCC(N4CCCC4)C3)cnc21 (stereo not given),-5.1,-51.5
c1csc(-c2nc(CN3CCOC(Cn4cncn4)C3)co2)c1 (stereo not given),21.8,19.9
CC(C)c1nn(C)c(N(C)C)c1CNCC(O)c1ccccc1F (stereo not given),-7.16,-23.3
Cc1cc(-c2nnn(CCC(N)=O)n2)ccc1F,-0.912,-20.8
CCc1ccc(CNC(=O)NC(C)CN2CCOCC2)s1 (stereo not given),1.38,-4.66
O=C(C1CCOC1)N1CC[C@@H](O)[C@@H]1Cc1ccccc1 (stereo not given in full),-2.71,-16.7
Cc1ccoc1C(=O)N1CC[C@H]2OCC[C@@]2(COCc2ccncc2)C1,3.13,-14.8
CN(Cc1ccco1)C[C@H]1OC[C@@H]2CCN(Cc3cccnc3)C[C@@H]21,3.55,-24.2
Cc1nc(C)n(CC2CCCN(CCNC(=O)OC(C)(C)C)C2)n1 (stereo not given),-2.36,7.06
CC(=O)Nc1nc(C(=O)N2CCCC(c3cc(C)[nH]n3)C2)cs1 (stereo not given),0.141,-12.2
CC(C)c1nnc(NC(=O)NCc2ccc(CO)c(F)c2)s1,1.21,0.535
O=C(c1cc(F)ccc1F)C1CCN(C(=O)c2ccc(=O)[nH]n2)CC1,0.519,28.6
CCn1cc(NC(=O)NCc2ccc(CN3CCOCC3)cc2)cn1,3.24,-35.1
Cc1cccc(CN2C(=O)CCC23CCN(c2ncc(F)cn2)CC3)n1,-0.66,-5.21
CCn1ccnc1CN1CCCN(C(=O)c2cccc(C#N)c2)CC1,0.189,-8.53
Cn1ccnc1CN1CCN(Cc2noc(-c3ccccc3)n2)CC1,-2.31,-6.06
CCCN(CC)C(=O)c1cc2c(c3ccccc3n2C)n1C(=O)N(C)C,6.03,2.44
O=C(NCC1CCOC1)c1csc(-c2cccc(Cl)c2)n1 (stereo not given),0.759,5.81
O=C(CCc1ccsc1)N1CCC(Cc2ccc(CO)cc2)C1 (stereo not given),0.501,-19.1
CN1CCN(Cc2ccccc2CNC(=O)c2ccc(Br)cc2)CC1,-0.466,0.652

SMILES,Percent Effect [1] [%],Percent Effect [2] [%]
Cc1cc(C)cc(NC(=O)CN2CCCC(n3cncn3)C2)c1 (stereo not given),-0.903,12.2
O=C(NCc1cn2c(n1)CN(CC1CCOCC1)CC2)C1CCC1,0.662,-18.2
CC(CN1CCOCC1)NC(=O)N(C)Cc1ccc(Cl)s1 (stereo not given),1.38,-12.6
Cc1nc(C2CCN(C(=O)CO)CC2)cc(N2CCOCC2)n1,-1.91,17.7
COc1ncccc1CNC(=O)NC1CCOc2ccccc21 (stereo not given),-1.92,-19.2
Cc1ccc(C(=O)N2CCN(Cc3ccsc3)CC2)n1C,1.28,3.04
Cc1cc(NC(=O)C(c2cccc(F)c2)N2CCOCC2)ccn1 (stereo not given),5,-6.3
Cc1cc(C(=O)NCc2ccc(N3CCCC(C(N)=O)C3)cc2)no1 (stereo not given),-6.8,-3.03
Cc1cnn(CCNCc2nnc(C3CC3)o2)c1,4.75,-42.1
COC(=O)CCC(=O)N1CCC2(CN(Cc3cccc(F)c3)C2)C1,8.76,2.07
Cc1cnn(CC2CN(Cc3nccn3C)CCO2)c1 (stereo not given),-3.32,17.1
Cc1nc(O)cc(C2CCN(Cc3cccc(F)c3F)C2)n1 (stereo not given),-1.21,-17.9
CC(=O)N1CC(=O)N(c2cnn(C)c2)CC12CCN(Cc1ccoc1)C2 (stereo not given),-2.35,0.489
O=C(c1ccccn1)N1CCc2nc(-c3cnccn3)nc(O)c2C1,-1.53,-15.6
CN1CCN(Cc2cccnc2)C2(CCN(c3ncc(F)cn3)C2)C1=O (stereo not given),4.87,-19.6
CN(C)S(=O)(=O)N1C[C@@H]2CC[C@H](C1)N(Cc1ccc3nsnc3c1)C2,-2.42,-1.59
O=C(NCC1CC1)[C@H]1C[C@H]2OCC[C@H]2N(Cc2ccsc2)C1,4.96,13.4
Cc1nc(C2CCCN(C(=O)CCCn3ccnc3C)C2)no1 (stereo not given),-1,14.1
Cc1ccc2c(c1)c(CNC(=O)C1CC(=O)N(C3CCCC3)C1)nn2C (stereo not given),4.05,-18
CN(C)C[C@H]1OC[C@@H]2CCN(S(=O)(=O)c3cccs3)C[C@@H]21,-0.29,-8.75
COc1ccc(C(=O)NCC(c2cccn2C)N2CCCC2)c(OC)c1 (stereo not given),-4.85,-22.3
CC(C)c1nccn1C1CCCN(C(=O)c2ccc3c(c2)OCO3)C1 (stereo not given),-0.317,10.5
O=C(Cc1ccc2c(c1)CCO2)N1CCN(c2cnccn2)CC1,-4.06,-23.3
CC(C)NC(=O)N1CCc2ncc(CN3CCOCC3)n2CC1,3.1,0.463
CC(=O)Nc1ccc(S(=O)(=O)NC(=O)CCC2CCCO2)cc1 (stereo not given),2.52,-2.77

SMILES,Percent Effect [1] [%],Percent Effect [2] [%]
COC[C@@H]1CC[C@H]2[C@H](CCN2S(=O)(=O)c2cccc(C)c2)O1,3.92,-4.66
CCn1c(=O)nc2n1C(=O)N(c1cccc(Cl)c1)C2,0.929,-43.9
O=C(NCC(O)c1cccc(F)c1)c1cccnc1O (stereo not given),-2.85,-19
c1cnnc(N2CCCC(NCc3cn4ccccc4n3)C2)c1 (stereo not given),2.13,-114
Cc1noc(C2CCN(C(=O)CCNc3ncccn3)CC2)n1,0.856,-36.4
Cn1cnnc1C1CCCN(C(=O)c2cc(Cl)c3c(c2)OCO3)C1 (stereo not given),-5.25,-2.91
O=C(COc1coc(CN2CCCCC2)cc1=O)NCc1ccccc1,10.2,-39.3
COc1ccc(CNCc2ccnc(N3CCOCC3)c2)cc1OC,-2.66,-52.5
Cc1ncc(CNC2CCCN(Cc3noc(C4CC4)n3)C2)s1 (stereo not given),-4.12,28.2
Cc1nc2ccccc2nc1CN1CCCC1Cn1cncn1 (stereo not given),-6.08,7.83
Cc1nc(C)n(CC2CN(CC(=O)Nc3cccnc3)CCO2)n1 (stereo not given),-1.48,2.66
COCCN1CCN(Cc2ccc(F)c(C)c2)[C@H]2CS(=O)(=O)C[C@H]21,-3.12,-5.44
Cc1nccc([C@H]2C[C@@H]3CCN(S(=O)(=O)N(C)C)C[C@H]3O2)n1,1.71,6.66
CNC(=O)c1ccc(C(=O)N2CCCC2c2cnn(C)c2)cn1 (stereo not given),-5.79,-8.21
CS(=O)(=O)NCC1CCCN(C(=O)COc2ccc(F)cc2)C1 (stereo not given),-1.75,-25.1
CC(C)OCCCNC(=O)c1ccc(-c2ccco2)[nH]c1=O,-5.99,19
CCNC(=O)CN1CCCN(C(=O)C2CCCc3[nH]ncc32)CC1 (stereo not given),-3.09,-2
COCC1CN(C(=O)c2ccnnc2)Cc2c1cnn2C (stereo not given),0.28,-14.3
Cc1nc2cc(C3CCN(Cc4cccc(F)c4F)C3)nn2c(O)c1C (stereo not given),2.37,-139
O=C(c1cccnc1)N1CCC2(CC1)CCN(c1ccsc1)C2=O,3.8,-6.67
Cc1cc(C2CCCN2Cc2ccn(C)c(=O)c2)no1 (stereo not given),-1.63,8.31
O=C(c1ccc(F)c(Cl)c1)N1C[C@@H]2CC[C@H](C1)N(Cc1ccccc1)C2,4.06,-25.3
COc1cc(CNCCc2cnn(C)c2)cc2c1OCCO2,-1.03,10.4
COc1ccc(NCc2nc(=O)n(CCC(C)C)[nH]2)cc1,-2.01,5.42
Cc1noc(C)c1-c1cccc(CC2CCN(C(=O)c3cc[nH]n3)C2)n1 (stereo not given),-1.22,4.37
